rCAG RNA binder = r(CAG) repeat RNA binding. inhibition, % at 3 µM. TO-PRO-1 dye displacement fluorescence. AID 651821. hit rate 1.3% among 370,000;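 active = inhibition above the plate cutoff, the mean of all test compounds on that plate plus 3 SD, cut at about 35% in these data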;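 note: higher means more dye released from RNA so lower well fluorescence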
NR3A LBD binder = NR3A (human) ligand-binding domain modulation. hit rate 2.5% among 340,000. AID 1259313. NR3A LBD differential scanning fluorimetry, Tm shift; 0% = protein alone, 100% = glycine-bound protein. Tm shift relative to glycine control, % at 25 µM;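 active = melting temperature shift of at least 10% of the positive control shift, at one fixed dose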
FAS-TE inh = inhibitors of human fatty acid synthase thioesterase domain. P49327. recombinant FAS-TE, OMFH fluorogenic substrate, fluorescence endpoint. inhibition, % at 15 µM. hit rate 0.67% among 360,000. AID 602261;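 active = compounds whose normalised, plate-corrected inhibition of enzyme fluorescence in the single-dose primary screen is 50% or more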
NadD inh = NadD (S. aureus) enzyme inhibition | inhibition, % at 20 µM | hit rate 0.78% among 360,000 | purified NadD enzyme, colorimetric absorbance read-out; in the data active = inhibition above about 26%
NadD inh conf = NadD (S. aureus) inhibition, single concentration confirmation; shares compounds with NadD inh; purified S. aureus NadD, colorimetric enzyme assay; inhibition, % at 20 µM; hit rate 13% among 2,000; in the data active = inhibition mostly above about 42%, no sharp cut-off; inactive = mostly below about 42%
Of the large screens only hits and unclear results are named; the others gave an inactive call (follow-up assays come after a bar, where shown). This is a sample that favours compounds with a hit; in the whole collection about 4.3% have one here.

O=CNn1cnc2c(oc3nc(-c4ccccc4)cc(-c4ccco4)c32)c1=O	NR3A LBD binder 29, NadD inh 36 | NadD inh conf inactive
CC(C)C(=O)Nc1cccc(NC(=S)NC(=O)c2ccc(Cl)cc2)c1	none
Cc1cc(N2CCN(C(=O)OC(C)(C)C)C[C@@H]2C)ccc1N1CCS(=O)(=O)CC1	none (no result: NR3A LBD binder, FAS-TE inh, NadD inh)
N#C/C(=C/c1cn(-c2ccccc2)nc1-c1cccc(OCc2ccc(F)cc2)c1)C(=O)NCCCn1ccnc1	NadD inh 37 | NadD inh conf inactive
O=C(Nc1cccc(NC(=O)c2ccccc2Cl)c1)c1ccco1	none
CC(=O)/C(N=Nc1cccc(C(F)(F)F)c1)=C(\C)O	none
O=C1c2ccccc2C(=O)N1CCCCN(C(=O)c1ccc([N+](=O)[O-])cc1)c1ccc(Cl)cc1	none
Cc1ccc(C2CCC3(CCC(=O)N3CCOC(=O)Nc3ccc(Br)cc3)CC2)cc1 (stereo unspecified)	none (no result: NR3A LBD binder, FAS-TE inh, NadD inh)

Bioassay records from PubChem.
